# Sampled rows, rich in hits. Any-hit rate of the full collection: about 7.4%.
# Rab9 promoter act: Rab9 promoter activation | Huh7 Rab9 promoter-luciferase reporter, luminescence, 24 h | Potency, µM (top dose mostly 9.22 µM), for the others: top-dose activation, negative = inhibition, most hits filed as activators | hit rate 2.8% among 320,000; also: % of control where 0% means no effect; nearly all actives have a fitted effect of over 60% in size
#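 Steps: seed 1500 Huh7 Rab9-luc cells per well, rest 2 h at 37 °C; add compound in DMSO; incubate 24 h; add luciferase reagent, 10 min ambient; read luminescence.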
# ELG1 genotox: induces genotoxicity in HEK293T cells with luciferase-tagged ELG1; HEK293T ELG1-luciferase reporter, luminescence, 16 h; Potency, µM (top dose mostly 46 µM), for inactives: at the top dose activity change, positive = activation, most hits filed as activators; hit rate 1.3% among 330,000; also: % of control where 0% means no effect; nearly all actives have a fitted effect of over 60% in size
#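 Genotoxic stress is detected as increased luminescence from luciferase-tagged ELG1 in HEK293T cells, measured with ONE-Glo after a 16 hr treatment at 37 °C.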
# SMN2 splice enh: SMN2 splice variant enhancement. HEK293 SMN2-luciferase splicing reporter, luminescence, 30-36 h. Potency, µM (doses to about 46.1 µM), without a hit: at the top dose activity change, positive = activation, most hits filed as activators. hit rate 2.8% among 210,000. AID 1458; also: % of control where 0% means no effect; nearly all actives have a fitted effect of over 55% in size
#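 qHTS luciferase splicing reporter: luminescence rises when SMN2 exon 7 is included in transfected HEK293 cells. Compound exposure lasted 30-36 h at 37C, with 4.5 mM final sodium butyrate as control, followed by a ONE-Glo read.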
# NPC1 prom act: NPC1 promoter activation | Potency, µM (titrated, usually from 9.22 µM), for inactives: at the top dose activation, hits mostly activators | hit rate 2.4% among 320,000 | Huh7 NPC1 promoter luciferase reporter, 24 h; also: % of control where 0% means no effect; nearly all actives have a fitted effect of over 60% in size
#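 Cells: Huh7 expressing luciferase under the NPC1 promoter, 1500/well. Seeded 2 h, compound added, incubated 24 h at 37 °C. Luciferase reagent, 10 min ambient, then luminescence.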
# FLuc modulator: firefly luciferase modulation, counter-screen for miR-21 project | P08659 | hit rate 6.9% among 360,000 | AID 588342 | purified FLuc, Km substrates, luminescence inhibition | Potency, µM (series often up to 57.5 µM), inactives show top-dose activity change, negative = inhibition, actives largely listed as inhibitors;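 also: plate controls were vehicle for no effect and reference inhibitor for full effect; nearly all actives have a fitted effect of over 55% in size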
# Target sequence (P08659 whole entry, looked up): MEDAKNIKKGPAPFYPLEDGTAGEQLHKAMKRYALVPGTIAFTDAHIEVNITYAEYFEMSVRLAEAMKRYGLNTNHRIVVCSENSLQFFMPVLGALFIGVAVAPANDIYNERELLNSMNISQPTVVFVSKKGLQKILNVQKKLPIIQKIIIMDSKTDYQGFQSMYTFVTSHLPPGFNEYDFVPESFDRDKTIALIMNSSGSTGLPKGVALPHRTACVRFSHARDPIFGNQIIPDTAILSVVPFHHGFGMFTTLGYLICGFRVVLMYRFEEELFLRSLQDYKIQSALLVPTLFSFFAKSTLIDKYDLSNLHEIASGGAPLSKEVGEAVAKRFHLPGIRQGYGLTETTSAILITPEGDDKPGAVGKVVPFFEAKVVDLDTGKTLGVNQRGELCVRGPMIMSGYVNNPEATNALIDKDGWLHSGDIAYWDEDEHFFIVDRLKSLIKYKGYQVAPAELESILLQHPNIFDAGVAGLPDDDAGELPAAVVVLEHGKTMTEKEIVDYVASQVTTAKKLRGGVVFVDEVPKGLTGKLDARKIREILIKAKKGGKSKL
#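 Purified P. pyralis luciferase (10nM final) with 10uM D-luciferin and 10uM ATP (Km levels) in 50mM Tris acetate pH 7.5, 10mM Mg acetate, 0.01% Tween-20, 0.05% BSA; qHTS 6-point titration, ~60 µM downward; luminescence read.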
# KinaseGlo FLuc: Kinase-Glo luciferase inhibition (counter-screen); Q27757; Kinase-Glo luciferase, ATP luminescence, 8 min; Potency, µM (doses to about 38.3 µM), inactives show top-dose activity change, negative = inhibition, usual class: inhibitors; hit rate 0.28% among 200,000; AID 1379; also: % is scaled to controls: 0 for no effect and ±100 for the full control effect; nearly all actives have a fitted effect of over 60% in size
#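 Kinase-Glo luciferase light output from ATP and luciferin was measured with 10 uM ATP, within the enzyme's linear range. Buffer: 50 mM imidazole pH 7.2, 50 mM KCl, 7 mM MgCl2, 0.01% Tween 20, 0.05% BSA; luminescence read after 8 min at ambient temperature.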
# An asterisk follows results filed as active; ? = inconclusive; · = no result given. Calls follow the shape of the dose curve; as a rule, active = well fitted curve in the direction sought with a large enough effect; inconclusive = small, poorly fitted or top-dose-only effect, or another doubt; inactive = no such curve, though single readings can be large; an effect the other way counts as inactive or inconclusive. Potency is read from the fitted curve at half-maximal effect.
SMILES,Rab9 promoter act,ELG1 genotox,SMN2 splice enh,NPC1 prom act,FLuc modulator,KinaseGlo FLuc
Cc1csc2c(=O)sc(NC(=O)c3ccc(F)cc3Cl)nc12,-11%,-9%,·,-1%,-1%,·
Cc1nn(-c2ccccc2)c(OC(=O)C(C)C)c1Sc1ccc(Cl)cc1,·,·,1%,·,13µM*,·
O=C(Nc1ccc(N2CCOCC2)c(Cl)c1)c1ccco1,3.5µM*,2.6µM*,13µM*,1.4µM*,9.5µM*,-7%
Cc1ccccc1C(=O)Nc1cccc(NC(=O)c2ccc(C(C)(C)C)cc2)c1,·,·,?,·,0.76µM*,·
Clc1ccc2oc(-c3ccccc3)nc2c1,23%,?,?,-2%,2.4µM*,7%
O=C(Nc1ccc2c(c1)CCCN2C(=O)c1ccccc1)c1ccccc1,?,-6%,·,26%,13µM*,·
COC(=O)Cn1c(=O)c2cccn2c2ccc(F)cc21,·,·,9%,·,-2%,·
COc1cc(OC)c(NC(=O)CC(c2cccs2)N2Cc3ccccc3C2=O)cc1Cl (stereo not given),·,·,·,·,-14%,·
CC(C)[C@@H](CC(=O)N[C@@H]1CCNC[C@H]1C(=O)N[C@H](CC(=O)N[C@@H](CCC(=O)O)CC(=O)O)Cc1c[nH]c2ccccc12)NC(=O)C[C@H](Cc1ccccc1)NC(=O)[C@@H]1CCCC[C@H]1N,·,·,-3%,·,·,2%
COc1cc(C(=O)Nc2ccc(C(C)=O)cc2)c(Br)c(OC)c1OC,?,8%,?,24%,17µM*,6%
Clc1ccc(Cl)c(Cl)c1Cl,·,·,-3%,·,·,·
Cc1ccccc1-n1c(C)cc(/C=N/NC(=O)c2ccncc2)c1C,15%,8%,4%,21%,3.8µM*,-4%
O=C(CN1C(=O)NC2(CCCCCC2)C1=O)c1ccc2c(c1)OCCO2,2.8µM*,4.1µM*,18µM*,2µM*,9.5µM*,-1%
COc1ccc(C(=O)c2ccc(CC#N)s2)cc1,?,?,13µM*,?,12µM*,4%
c1ccc(C(Cc2nc(-c3cccnc3)no2)c2ccccc2)cc1,0%,-17%,-1%,-2%,-3%,0%
CNC(=S)N/N=C(\C)c1ccc2c(c1)OCO2,0%,6%,7%,1%,0%,-2%
O=C(O)c1ccccc1SCc1nc2ccccn2c1Br,1%,2%,6%,0%,?,3%
CN1CCc2c(sc(NC(=O)C3COc4ccccc4O3)c2C(N)=O)C1 (stereo not given),?,23µM*,·,?,-11%,·
Cc1nc(NC(=O)/C=C/c2ccco2)sc1C,-6%,?,11µM*,-4%,?,-3%
COc1ccccc1COC(=O)N/C=C/c1ccco1,?,10%,?,?,15µM*,2%
C=CCNC(=O)/C(C#N)=C/c1ccccc1OCc1ccc(C(=O)OC)cc1,2%,?,?,-7%,1%,1%
Cc1ccccc1-c1nc2cc(NC(=O)C3CC3)ccc2o1,0.5µM*,4.6µM*,·,0.45µM*,1.7µM*,·
CCOC(=O)c1cc2c(=O)n3ccccc3nc2n(Cc2ccco2)c1=NC(=O)c1cccc(F)c1,·,·,1%,·,0%,·
COc1cccc(-c2csc(-c3c(N)c(C(=O)c4ccccc4)n4ccccc34)n2)c1,·,·,0%,·,0%,·
COc1ccc(NC(=O)CSc2nnc(NC(=O)NC3CCCCC3)s2)cc1OC,·,·,·,·,2.4µM*,·
SMILES,Rab9 promoter act,ELG1 genotox,SMN2 splice enh,NPC1 prom act,FLuc modulator,KinaseGlo FLuc
Nc1ccccc1SCC(=O)Nc1ccc2c(c1)OCO2,4µM*,0%,·,?,2%,·
CCNC(=O)C1CCN(S(=O)(=O)c2ccc3c(c2)CCCN3C(C)=O)CC1,·,·,·,·,-1%,·
S=c1[nH]c2ccc3ccccc3c2[nH]1,?,14%,10%,11%,-29%,1%
COc1ccc(C2CC(c3ccc4ccccc4c3OC(C)=O)=NN2C(C)=O)cc1 (stereo not given),4µM*,?,·,4µM*,-1%,·
COc1ccc(N2CC(NC(=O)c3ccc4c(c3)OCO4)CC2=O)cc1 (stereo not given),·,·,·,·,-2%,·
CCCCN(C)CCNC(=O)c1nn(-c2ccc(OC)c(Cl)c2)c(=O)c2c1c1ccccc1n2C,·,·,-2%,·,3%,·
CC(C)C(=O)Nc1cccc(C(=O)Nc2nnc(C(C)(C)C)s2)c1,11%,2%,-6%,1%,13µM*,-3%
Cc1ccc(Nc2nc(-c3cccnc3)nc3ccccc23)cc1,-12%,-12%,·,-20%,-4%,·
CC(C)S(=O)(=O)c1csc(C(=O)NN)c1Cl,-6%,-1%,·,1%,-8%,·
CCOC(=O)c1csc(NC(=O)c2cccs2)n1,2.2µM*,?,·,2.2µM*,13µM*,·
CCc1cccc(C)c1NC(=O)c1cc2ccccc2o1,·,·,-29%,·,-5%,·
Cc1[nH]n(-c2ccccc2)c(=O)c1C=NCc1ccco1,1.8µM*,16µM*,11µM*,3.5µM*,9.5µM*,0%
Cc1nc2ccc(NC(=O)c3ccco3)cc2s1,2.8µM*,?,·,?,?,-6%
Cc1c(N=C2NN=C(c3ccc(Cl)cc3)CS2)c(=O)n(-c2ccccc2)n1C,4%,1%,-18%,-2%,-14%,3%
COc1ccc(NC(=O)c2c(NCc3cccc(F)c3)sc3c2CCCC3)c(OC)c1,·,·,·,·,-11%,·
COc1ccccc1OCCSc1nc2ccccc2n1CC(=O)N1CCOCC1,·,·,·,·,-4%,·
Cn1nnnc1SCc1ccc(C(=O)Nc2ccccc2F)cc1,?,?,2%,?,?,-18%
O=C(O)c1ccccc1SCc1cn2cc(Cl)ccc2n1,3.2µM*,?,?,?,11µM*,0%
O=C(Nc1ccc(N2CCOCC2)cc1)c1cn2ccccc2n1,?,3%,?,?,1.7µM*,4.5µM*
Cc1cc2c(=O)oc(-c3ccccc3Br)nc2s1,-3%,2%,·,0%,7.6µM*,·
Cc1cc(C)nc(NC(=O)NC(=O)c2ccccc2)n1,-1%,0%,·,-2%,2%,·
COc1cccc(CNC(=O)c2ccc(NC(=O)N3CC(C)Sc4ccccc43)cc2)c1 (stereo not given),·,·,-1%,·,0%,·
Cc1ccccc1Nc1nc(N)nc(COC(=O)c2ccc(O)cc2)n1,16%,2%,16%,-2%,-11%,-3%
Cc1ccc(NC(=O)CSCC(=O)O)cc1,14%,1%,·,-5%,2%,-1%
